# Test results reported in PubChem BioAssay (NCATS).
# Records with an inconclusive call do not appear. Entries that show only a call come without a potency. Calls of active or inactive are those of the source. Calls follow the shape of the dose curve; as a rule, active = well fitted inhibition curve with a large enough effect; inconclusive = small, poorly fitted or top-dose-only effect; inactive = flat fitted curve, though single readings scatter.
# Assay: Primary qHTS for inhibitors of nuclear receptor binding SET domain protein 2 (NSD2) in an isogenic RCH-ACV NSD2 p.E1099K mutant (9B) (AID 1645876); also: nearly all actives have a fitted effect of over 70% in size
compound,measurement,value
Nc1ccn(CC(CO)OCP(=O)(O)O)c(=O)n1 (stereo unspecified),Potency,inactive
